ChEMBL document CHEMBL3988442, “University of Dundee, Small-Polar-MMV Screening Library” (2021)
Out of some 38,000 compounds screened, about 1,200 (3.2%) showed an effect of 50% or more. The median lay at about -58%. What follows is part of a selection rich in strong results, with near analogues and random picks from the rest.

system: Plasmodium falciparum; test: Calibr Malaria Delayed Death Assay SOP; type: functional, organism-based; set-up: scale not given: in the data most compounds retested in dose-response had high values; conditions: concentration 4.99e-06 (unit not given; other assays of the set use mol/L)

| SMILES | Percent Effect [%] |
| --- | --- |
| COc1ccc(S(=O)(=O)N2Cc3c(CN(C)C)nn(C)c3C2)cc1.O=C(O)C(F)(F)F | 40.82 |
| Cc1cc(=O)n2nc(Oc3cc(Cl)cc(Cl)c3)sc2n1 | -6.381 |
| Cc1nc(CN2C[C@@H]3CN(C(=O)Cc4ccccn4)C[C@@H]3C2)cs1.O=C(O)C(F)(F)F.O=C(O)C(F)(F)F | -48.37 |
| Clc1ccc(C(CNCc2ccncc2)n2cccn2)cc1 (configuration not stated) | -53.83 |
| Clc1snnc1CN1CCN(c2nccs2)CC1 | -49.26 |
| Fc1ccc(C2(NCc3ccccc3)CCOCC2)cc1 | 62.64 |
| Cc1ccc(C2(CN(C)Cc3snnc3C)CCNCC2)nc1 | -24.27 |
| CN1CCO[C@@H]2CN(S(=O)(=O)c3ccccc3F)CC[C@@H]2C1.O=C(O)C(F)(F)F | 48.77 |
| Cc1nn(C)c2nc(N3CCCC3c3nccs3)sc12 (configuration not stated) | -63.74 |
| N#Cc1ccc(N2CCC3(CCC(=O)N3Cc3ccncc3)CC2)nc1.O=C(O)C(F)(F)F.O=C(O)C(F)(F)F | -114.1 |
| COc1ccc(S(=O)(=O)NCCn2cnc(C)cc2=O)cc1C | -119.1 |
| O=C(Cn1nc(N2CCOCC2)ccc1=O)Nc1nccs1 | -91.76 |
| O=C(c1ccoc1)N1CCC(Nc2cccnn2)CC1 | -103.3 |
| Fc1ccc(CN2C[C@@H]3OCCN(CCN4CCCC4)[C@@H]3C2)cc1.O=C(O)C(F)(F)F.O=C(O)C(F)(F)F.O=C(O)C(F)(F)F | -79.23 |
| CN1CCN(C[C@H]2OC[C@@H]3CCN(Cc4ccsc4)C[C@@H]32)CC1 | 77.67 |
| CC1CN(CC(=O)NCc2ccc(F)cc2)CCN1c1nccs1 (configuration not stated) | -59.43 |
| O=C(CCc1cscn1)N1CCCC(c2ccn[nH]2)C1 (configuration not stated) | -83.54 |
| NC1CCCCN(Cc2cc(-c3ccccc3OC(F)(F)F)no2)C1 (configuration not stated) | 70.63 |
| Cn1nc2c(c1NC(=O)c1ccc(C3CCCN3C3CCC3)s1)CCC2 (configuration not stated) | 4.44 |
| COc1cc(C#N)ccc1OC12CCCN(CC1)C2 (configuration not stated) | -68.61 |
| Cc1cccnc1CN(C)c1ncnc2[nH]ccc12 | -141.2 |
| CCC(=O)NCC(=O)N(C)C(c1ccc(Cl)cc1)c1cccnc1 (configuration not stated) | -30.63 |
| O=C(O)C(F)(F)F.c1cnc(NC2COC3(CCN(Cc4cccs4)CC3)C2)nc1 (configuration not stated) | -52.55 |
| O=C(O)C(F)(F)F.O=C(O)C(F)(F)F.c1csc(CN2CCC3(CC2)CCN(CC2CC2)CC3)n1 | 31.82 |
| COc1ccc(CN2CCC3(CCCN(c4ncc(F)cn4)C3)C2)cc1.O=C(O)C(F)(F)F (configuration not stated) | 86.34 |
| COCCN1C[C@@H]2[C@@H](OC)CCN(Cc3ccco3)[C@@H]2C1.O=C(O)C(F)(F)F.O=C(O)C(F)(F)F | -1.66 |

| SMILES | Percent Effect [%] |
| --- | --- |
| CCc1nnc(SCc2cc(=O)n3c4c(sc3n2)CCCC4)[nH]1 | -134.4 |
| Cc1ccc(CNC2CCN(CCc3ccncc3)CC2)s1 | -5.622 |
| Cc1nc(CN2CCCC(NCc3cccc4ccccc34)C2)no1 (configuration not stated) | 57.02 |
| Cc1ccc(N2CCN(C(=O)CCc3ccc(O)cc3)CC2=O)cc1 | -38.56 |
| CNC(=O)c1ccc2c(c1)C1(CCN(CC3CC3)CC1)C(=O)N2.O=C(O)C(F)(F)F | -45 |
| CC(C)N(CCNC(=O)c1ccc(S(=O)(=O)NC2CC2)cc1)C(C)C | 3.108 |
| CCN(CC)C[C@H]1CN2CC[C@H]1C[C@@H]2CNC(=O)c1ccco1 | -99.74 |
| O=C(c1ccnc(CC2COc3ccccc3C2)c1)N1CCCC1 (configuration not stated) | -41.96 |
| O=C(O)C(F)(F)F.c1ccc(NC[C@@H]2CCC[C@@H]3CN(Cc4cccnc4)C[C@@H]32)nc1 | 75.01 |
| COCCN1CC[C@@H](OC)[C@@H]1Cc1ccccc1.O=C(O)C(F)(F)F | 1.708 |
| Cc1c(CN2CCCCC2)c(O)n(CCCO)c(=O)c1C#N | -126.8 |
| Cn1cc(CN2C[C@H]3CCC[C@@H](CNc4ncccn4)[C@H]3C2)cn1.O=C(O)C(F)(F)F | -87.54 |
| Cc1nc2c(N3CCN(Cc4ccccc4)CC3)nc(N)nc2n1C | -81.58 |
| OC1(CNCc2cnc(N3CCOCC3)nc2)CCCCC1 | -76.92 |
| O=C(Cc1ccc(F)cc1)NCC1CCN(Cc2ccsc2)CC1 | 35.08 |
| Cc1ccc(C(=O)N2CCCCC2CN(C)C)cc1 (configuration not stated) | -61.09 |
| Cc1ccnc(N2CCN(C[C@]3(O)CCCN4CCCC[C@@H]43)CC2)c1 | 7.79 |
| Cc1nc2c(c(NCC(c3ccccc3C)N(C)C)n1)CCNC2 (configuration not stated) | -11.95 |
| O=C(c1ccc(F)c(F)c1)N1CCC[C@]2(C[C@@H](OCC3CC3)CO2)C1 | -0.7044 |
| CCS(=O)(=O)N1CCN(Cc2cccnc2)c2nc(C)ccc2C1.O=C(O)C(F)(F)F.O=C(O)C(F)(F)F | 2.753 |
| Cc1nc(CSCc2ccc(OCC(F)(F)F)nc2)no1 | -117.9 |
| Cn1nccc1C(=O)N1CCCC2(CCN(c3ccsc3)C2=O)C1 (configuration not stated) | -40.86 |
| N[C@H]1CN(C(=O)c2ccc(Cl)cc2O)C[C@@H]1C1CC1 | 32.78 |
| CC(C)NC(=O)[C@H](C)NC(=O)N1CCN(c2ccc(Cl)cc2)CC1 | -40.36 |
| CN(CC(N)=O)Cc1cc(Cl)cc2cccnc12 | -110.1 |
| O=S(=O)(Cc1ccccc1F)NCCCN1CCCCC1 | 18.19 |
